Consider five molecules from PubChem BioAssay.

The nature of assay [1]: inhibitors of TNFa-induced NFkB p65 translocation, primary screen, imaging, HUVEC, MLSMR starter and 10KST1 sets (AID 438;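 active = inhibition above 20% together with a positive visual image hit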;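 also: compound added about 3h40 before a 20 min TNFalpha stimulation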;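 as to inhibition: signal is the nuclear over cytoplasmic p65 intensity ratio per well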). Conditions: HUVEC TNFa-induced p65 nuclear translocation; cell count: measured here: nuclei count (cytotoxicity indicator), at 2.08 µM unless noted; inhibition: at 2 µM, stronger effect = higher value unless noted.
The nature of assay [2]: inhibitors of mutant huntingtin aggregation, primary screen, imaging, exon1htt(103Q)mCFP cells, high-content imaging (AID 483;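 active = visual image review flags a hit and inhibition of aggregation exceeds 20%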;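 also: compound exposure lasted 3 days before fixation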;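 as to nuclei count: percent of the per-plate median nuclei count of sample wells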). Conditions: exon1htt(103Q)mCFP cell line, aggregate imaging, at 2 µM; inhibition of aggregation: stronger effect = higher value; nuclei count: measured here: cell count, toxicity.
The nature of assay [3]: inhibitors of E-selectin induction by TNFa, primary screen, imaging, HUVEC, immunofluorescence, MLSMR starter and 10KST1 sets (AID 487;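 active = visually confirmed hit in the image check and inhibition above 20%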;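 as to inhibition: signal is fraction of cell area covered by stained E-selectin grains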;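 as to nuclei count: 100% = median nuclei count of all wells on the same plate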). Conditions: HUVEC TNFalpha-induced E-selectin immunofluorescence imaging, at 2 µM; inhibition: stronger effect = higher value; nuclei count: measured here: cell number, toxicity.
A short description of assay [4]: DUSP6 inhibitors restoring Erk phosphorylation by chemical complementation, primary imaging in DUSP6-transfected HeLa (AID 609;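 active = compounds giving at least 50% inhibition in the cell-based MKP-3 phosphatase rescue imaging test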;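 as to inhibition: phospho-Erk level distribution per well compared with pooled transfected vehicle control wells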). Conditions: HeLa MKP-3 transfected, phospho-Erk imaging KS statistic, at 10 µM.
Assay [5] has as its target Dual specificity protein phosphatase 6 (Homo sapiens) (UniProt Q16828). Described as above. The note with it: HeLa MKP-3 transfected, phospho-Erk imaging KS statistic, at 10 µM, stronger effect = higher value.
The target of assay [6] is Voltage-gated potassium channel subunit beta-2 (Rattus norvegicus) (UniProt P62483). Put plainly: KvBeta enzyme negative modulators, primary screen, biochemical, NADPH fluorescence (AID 622;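 active = fluorescence slope higher than the sample average by over 3 SD, cut at about -0.22 in these data, passing the limit was not always enough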;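 also: slope of raw intensity against log time taken from 70 to 1610 s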). The note with it: recombinant KvBeta, 4-cyanobenzaldehyde reduction, at 10 µM, stronger effect = higher value.
The target is the same in assay [7]. Put plainly: KvBeta positive modulators, primary screen, biochemical, NADPH fluorescence (AID 623).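 Also: fluorescence intensity change per second fitted from 20 to 320 s.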 Conditions: Recombinant KvBeta, NADPH fluorescence decrease slope, 10 min; at 10 µM; stronger effect = lower value.
In assay [8] the target is Alpha-2C adrenergic receptor (Homo sapiens) (UniProt P18825). In words: modulators of alpha2C/GIRK thallium flux, primary screen, cell-based, HEK293 alpha2C/GIRK1/2 (AID 624;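 active = fluorescence slope after compound addition differing from the mean of all screened samples at 99.7% confidence, in either direction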;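 also: slope of fluorescence ratio to pre-addition baseline per second over 15 to 24 s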). The note with it: thallium flux BTC fluorescence, at 10 µM, actives lie on both sides.
For assay [9], the target named is Muscarinic acetylcholine receptor M4 (Homo sapiens) (UniProt P08173). Put plainly: compounds altering M4/GIRK thallium flux, either direction, primary screen, M4 allosteric agonist project, cell-based, HEK293 M4/GIRK, BTC-AM (AID 625;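 active = fluorescence slope after compound addition differing from the mean of all tested samples at 99.7% confidence, mostly higher but some lower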;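 also: thallium influx through GIRK channels coupled to M4 in HEK293 cells with BTC-AM dye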). Conditions: at 10 µM, actives lie on both sides.
A short description of assay [10]: inhibitors of larval lipid processing in zebrafish, primary screen, whole organism, PED6 fluorescence, gall bladder and intestine (AID 686;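 active = a full or partial loss of lipid-probe fluorescence in the fish gall bladder, intestine or both, judged by eye; inactive = no fluorescence loss, or compound toxic to the fish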;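 also: larvae 5 to 7 days old with five fish per well; signal comes from phospholipase A2 cleavage of quenched PED6 carried via bile; overnight exposure to compound and PED6 before scoring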). Conditions: Zebrafish larvae PED6 lipid processing, fluorescence scoring.
Assay [11] can be described thus: inhibitors of Chlamydomonas gravitaxis, primary screen, whole organism, Chlamydomonas reinhardtii, WT vs cilia-less mutant, absorbance, 96-well (AID 463189;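 active = inhibition at or above 50% relative to wild type and mutant plate controls; inactive = inhibition below 50%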;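 also: 0% = wild type cc124 cells in DMSO and 100% = ciliumless bld1 mutant cells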). The note with it: OD600 absorbance, 2 days, at 10 µM, stronger effect = higher value.
Assay [12] is described as follows: inhibitors of Sendai virus-induced IRF3 signaling, primary screen, TLR/RLR signaling modifier project, cell-based, Sendai virus stimulus, luciferase, 10K MLSCN set (AID 602276;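 active = inhibition at or above 50% at 10 µM; inactive = inhibition below 50%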;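 also: firefly luciferase from ISG56 promoter only with Renilla not read in this screen; 0% = Sendai virus plus DMSO and 100% = medium plus DMSO without virus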). The note with it: HEK293 RL24 IRF3 luciferase reporter, at 10 µM, stronger effect = higher value. (In general: A reporter such as luciferase makes a cellular process visible.)
A short description of assay [13]: inhibitors of poly I:C-induced TLR3 signaling, primary screen, cell-based, poly I:C stimulus, luciferase, 10K MLSCN set (AID 602277;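 active = inhibition of the reporter signal at or above 50%; inactive = inhibition below 50%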). Conditions: HEK293-TLR3 RL24 IRF3 luciferase reporter, at 10 µM, stronger effect = higher value.
Assay [14] deals with Solute carrier family 12 member 5 (Homo sapiens) (UniProt Q9H2X9). In words: KCC2 modulators in sodium-free buffer, confirmation, cell-based, HEK293 KCC2, thallium flux, secondary assay (AID 1713;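 active = thallium flux slope above the same plate's solvent-only control mean plus 3 SD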). Conditions: FluoZin2 fluorescence, at 10 µM, stronger effect = higher value.
Assay [15] shares this target. In words: KCC2 modulators without ouabain present, confirmation, cell-based, HEK293 KCC2, thallium flux, FluoZin2, secondary assay 2 (AID 1715;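 active = thallium flux slope more than 3 SD above or below the plate's solvent-only control mean, mostly below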;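 also: raw slope with 0.1% DMSO as baseline and bumetanide as block control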). The note with it: HEK293-KCC2, thallium flux FluoZin2 fluorescence; at 10 µM; actives lie on both sides.
The nature of assay [16]: thallium flux modulation in parental HEK cells, confirmation, counter-screen for KCC2 modulator project, cell-based, counterscreen 1 (AID 1716;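 active = thallium flux rate significantly above the same plate's solvent-only control wells, beyond their mean plus 3 SD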). Conditions: HEK293 parental cells, thallium flux FluoZin2, ouabain; at 10 µM; baseline-ratio fluorescence slope, 10–20 s after thallium. On the technique in general: A counterscreen serves to expose hits that act by an unwanted route or on another target.

The target in assay [17] is Solute carrier family 12 member 5 (Homo sapiens) (UniProt Q9H2X9). Put plainly: KCC2 inhibitors and activators, ouabain retest, confirmation, HEK-KCC2 cells (AID 1717;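 active = thallium flux slope beyond 3 SD from same-plate DMSO control mean in most replicates, usually higher, sometimes lower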;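 also: slope of initial-normalized fluorescence between seconds 10 and 20 after thallium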). The note with it: HEK293-KCC2, thallium flux FluoZin2 fluorescence, at 10 µM, bidirectional: low = inhibitor, high = activator.
The mark [18] stands for this setting: measured here: cell density z-score.
[19] abbreviates: measured here: nuclear c-Myc green intensity z-score.
[20] abbreviates: measured here: nuclear pErk red intensity z-score, stronger effect = higher value.

This is one part of the list. Records with an inconclusive call do not appear. Activity calls are given as the source filed them.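 The calls were made as follows, unless noted: active = NADPH fluorescence slope more negative than the mean of all samples by about 3 SD, 99.7% confidence; inactive = the rest.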

Alpha-2C adrenergic receptor (Homo sapiens), sequence (P18825 whole entry, looked up): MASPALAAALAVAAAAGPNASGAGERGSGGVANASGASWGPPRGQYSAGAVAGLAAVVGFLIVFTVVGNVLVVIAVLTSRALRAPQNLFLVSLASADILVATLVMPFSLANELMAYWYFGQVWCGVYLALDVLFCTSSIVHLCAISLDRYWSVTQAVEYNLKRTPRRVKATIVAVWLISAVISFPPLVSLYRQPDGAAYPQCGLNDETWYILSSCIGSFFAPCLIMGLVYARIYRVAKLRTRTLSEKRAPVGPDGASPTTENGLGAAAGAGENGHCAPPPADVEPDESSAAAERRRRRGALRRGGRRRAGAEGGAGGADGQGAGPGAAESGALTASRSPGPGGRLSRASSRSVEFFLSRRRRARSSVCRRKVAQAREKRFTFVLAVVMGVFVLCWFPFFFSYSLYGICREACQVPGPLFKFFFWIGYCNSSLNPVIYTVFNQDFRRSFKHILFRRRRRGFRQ
Voltage-gated potassium channel subunit beta-2 (Rattus norvegicus), sequence (P62483 whole entry, looked up): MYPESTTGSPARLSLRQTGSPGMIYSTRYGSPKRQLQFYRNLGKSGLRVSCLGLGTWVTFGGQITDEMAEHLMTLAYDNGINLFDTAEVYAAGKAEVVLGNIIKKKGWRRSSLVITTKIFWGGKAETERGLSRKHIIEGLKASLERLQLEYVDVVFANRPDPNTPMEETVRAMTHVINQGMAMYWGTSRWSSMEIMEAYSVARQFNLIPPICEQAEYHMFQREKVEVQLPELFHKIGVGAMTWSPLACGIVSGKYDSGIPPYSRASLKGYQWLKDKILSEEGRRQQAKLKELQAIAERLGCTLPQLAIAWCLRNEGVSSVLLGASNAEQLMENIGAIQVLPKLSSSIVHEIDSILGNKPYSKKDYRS
Dual specificity protein phosphatase 6 (Homo sapiens), sequence (Q16828 whole entry, looked up): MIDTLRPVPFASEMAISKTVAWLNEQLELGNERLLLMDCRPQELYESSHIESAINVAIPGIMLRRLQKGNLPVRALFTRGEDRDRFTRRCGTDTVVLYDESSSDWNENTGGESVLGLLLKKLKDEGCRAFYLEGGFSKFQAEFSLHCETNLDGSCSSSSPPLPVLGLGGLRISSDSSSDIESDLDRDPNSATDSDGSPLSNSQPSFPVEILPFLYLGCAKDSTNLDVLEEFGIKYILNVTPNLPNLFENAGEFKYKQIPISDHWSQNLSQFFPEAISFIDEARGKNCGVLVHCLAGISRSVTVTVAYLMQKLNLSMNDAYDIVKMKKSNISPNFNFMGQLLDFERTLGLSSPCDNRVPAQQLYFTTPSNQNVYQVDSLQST
Solute carrier family 12 member 5 (Homo sapiens), sequence (Q9H2X9 whole entry, looked up): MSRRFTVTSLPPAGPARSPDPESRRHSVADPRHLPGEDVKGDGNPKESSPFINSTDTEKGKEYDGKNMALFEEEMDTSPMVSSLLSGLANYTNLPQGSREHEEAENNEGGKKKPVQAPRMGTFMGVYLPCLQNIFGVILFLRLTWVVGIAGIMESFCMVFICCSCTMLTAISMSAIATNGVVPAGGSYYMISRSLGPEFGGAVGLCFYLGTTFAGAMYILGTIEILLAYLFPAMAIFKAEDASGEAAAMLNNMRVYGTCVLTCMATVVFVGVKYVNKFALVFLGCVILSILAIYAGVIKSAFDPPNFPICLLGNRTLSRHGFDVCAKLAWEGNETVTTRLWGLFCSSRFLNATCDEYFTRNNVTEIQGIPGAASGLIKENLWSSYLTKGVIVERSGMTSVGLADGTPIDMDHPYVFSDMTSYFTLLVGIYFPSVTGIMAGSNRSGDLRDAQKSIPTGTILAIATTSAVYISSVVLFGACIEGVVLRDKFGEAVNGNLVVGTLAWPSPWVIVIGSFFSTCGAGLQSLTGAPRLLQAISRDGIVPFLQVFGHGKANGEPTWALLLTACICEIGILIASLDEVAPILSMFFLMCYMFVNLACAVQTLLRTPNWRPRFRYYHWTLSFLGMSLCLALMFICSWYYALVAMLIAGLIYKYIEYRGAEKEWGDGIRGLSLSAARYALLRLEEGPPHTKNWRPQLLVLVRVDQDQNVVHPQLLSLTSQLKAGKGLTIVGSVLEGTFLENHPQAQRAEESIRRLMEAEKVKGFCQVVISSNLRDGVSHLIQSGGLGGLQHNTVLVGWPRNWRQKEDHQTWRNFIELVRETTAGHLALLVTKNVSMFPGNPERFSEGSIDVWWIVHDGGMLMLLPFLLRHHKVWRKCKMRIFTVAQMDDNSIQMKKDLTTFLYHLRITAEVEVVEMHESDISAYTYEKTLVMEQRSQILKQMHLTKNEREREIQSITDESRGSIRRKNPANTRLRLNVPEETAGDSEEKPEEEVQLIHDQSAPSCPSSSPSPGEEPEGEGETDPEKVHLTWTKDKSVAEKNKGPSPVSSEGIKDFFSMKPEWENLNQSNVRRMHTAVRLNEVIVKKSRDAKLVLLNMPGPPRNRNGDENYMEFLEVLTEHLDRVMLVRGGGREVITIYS
Muscarinic acetylcholine receptor M4 (Homo sapiens), sequence (P08173 whole entry, looked up): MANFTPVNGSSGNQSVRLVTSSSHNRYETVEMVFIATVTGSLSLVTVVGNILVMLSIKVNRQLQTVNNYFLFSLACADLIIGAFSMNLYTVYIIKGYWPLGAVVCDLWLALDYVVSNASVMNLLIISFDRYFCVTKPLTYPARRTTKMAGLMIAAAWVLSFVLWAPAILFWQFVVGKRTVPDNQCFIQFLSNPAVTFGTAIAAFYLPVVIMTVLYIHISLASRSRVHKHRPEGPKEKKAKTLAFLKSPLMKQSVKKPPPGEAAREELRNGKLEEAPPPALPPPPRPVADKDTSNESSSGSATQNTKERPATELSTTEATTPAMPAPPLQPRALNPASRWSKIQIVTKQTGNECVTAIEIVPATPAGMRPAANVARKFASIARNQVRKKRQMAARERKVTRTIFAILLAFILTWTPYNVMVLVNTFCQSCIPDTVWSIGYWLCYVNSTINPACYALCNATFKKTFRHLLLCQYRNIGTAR

`CC1=NOC2(C)Nc3ncnn3C(c3ccccc3)C12` (stereo unspecified) came in with a cell count in assay [1] of 604. In addition, the inhibition in [1] was -11.4% (inactive); in assay [3], -129% (inactive); in assay [5] it was 1.98% (inactive); in [11] it was 2.9% (inactive); in assay [12], -5.02% (inactive); in assay [13], 6.14% (inactive). Moreover, the inhibition of aggregation in [2] was 21% (inactive). Moreover, the nuclei count in [2] was 85%; in assay [3], 145%. For the same molecule, the z-score turned out to be 0.203 in assay [4] (setting [18]), 0.546 in assay [4] (setting [19]) and 1.46 in assay [4] (setting [20]). Moreover, the fluorescence slope in assay [6] was -0.454 (inactive); in assay [9], 0.00509 (inactive). The NADPH fluorescence slope in [7] is -5.1e-05 (inactive). The slope in [8] is 0.00521 (inactive). For the same molecule, the outcome in [10] was inactive.

For `[N-]=[N+]=CC(=O)OC[C@H](N)C(=O)O`, the cell count in assay [1] is 594. The inhibition in [1] was -4% (inactive); in assay [3] it was -25.7% (inactive); in [5] it was 25.1% (inactive); in assay [11], -8.35% (inactive); in assay [12], 16.7% (inactive); in assay [13], 21.9% (inactive). Besides, the inhibition of aggregation in assay [2] is -0.4% (inactive). In addition, the nuclei count in assay [2] amounted to 104%; in assay [3], 133%. Also, the z-score in [4] (setting [18]) is -0.1; in [4] (setting [19]), -0.513; in assay [4] (setting [20]), -0.992. In addition, the fluorescence slope in assay [6] was -0.53 (inactive). In addition, the NADPH fluorescence slope in assay [7] was 2.4e-05 (inactive). In addition, in [8], the slope was 0.00503 (inactive). In addition, in assay [10], the molecule was called inactive.

The molecule `CCOc1ccc(-n2c(O)c(C=NCCN3CCNCC3)c(=O)[nH]c2=O)cc1` had a cell count in assay [1] of 537. The inhibition in [1] was 3.2% (inactive); in [3], -38.9% (inactive); in assay [5] it was -4.7% (inactive); in assay [11] it was 8.26% (inactive); in assay [12] it was 14.4% (inactive); in [13], 22.5% (inactive). For the same molecule, in assay [2], the inhibition of aggregation is -17.4% (inactive). Moreover, the figures for the nuclei count in assay [2] and in assay [3] were 96.7% and 144%, respectively. Also, the z-score in assay [4] (setting [18]) is -0.956; in [4] (setting [19]), -1.36; in [4] (setting [20]), 0.949. For the same molecule, in assay [6], the fluorescence slope was -0.351 (inactive). In addition, the NADPH fluorescence slope in assay [7] was -8.4e-06 (inactive). For the same molecule, in [8], the slope was 0.00537 (inactive). Moreover, the molecule was called inactive in assay [10].

In assay [1], `O=C1NC(=O)C(C/C=C/c2ccccc2)C(=O)N1` yielded a cell count of 678. Also, the inhibition in assay [1] is -2.2% (inactive); in [3] it was 29.3% (inactive); in assay [5], 16.5% (inactive); in [11] it was -5.46% (inactive). In assay [3], this molecule came in with a nuclei count of 154%. Also, the z-score was 0.051 in [4] (setting [18]), 0.145 in assay [4] (setting [19]) and 0.14 in assay [4] (setting [20]). In addition, the fluorescence slope in assay [6] is -0.473 (inactive); in [9], 0.00573 (inactive). Besides, in assay [7], the NADPH fluorescence slope is -4.7e-05 (inactive). Moreover, the result in [10] was inactive. Moreover, the normalised thallium flux (F/F0 slope) in assay [14] is 0.00969 (inactive). Also, the normalized thallium flux in assay [15] is 0.0324 (inactive). The thallium flux rate (normalised fluorescence) in assay [16] is 0.0082 (inactive). Besides, the raw Tl+ flux slope (below DMSO = inhibition, above = activation) in assay [17] was 0.0194 (inactive).

Molecule `COC1=CC(=O)OC(/C=C/c2ccccc2)C1` (stereo unspecified) yielded a cell count in [1] of 562. Further, the inhibition in [1] is 0.9% (inactive); in assay [3] it was 1.6% (inactive); in [5] it was 25.7% (inactive); in assay [11], -16.3% (inactive); in assay [12] it was 0.4% (inactive); in assay [13] it was -0.629% (inactive). In addition, the inhibition of aggregation in [2] is 17.4% (inactive). The nuclei count in assay [2] was determined as 92%; in assay [3] it was 112%. Also, the z-score in assay [4] (setting [18]) is 1.47; in assay [4] (setting [19]) it was -1.75; in assay [4] (setting [20]), -1.36. For the same molecule, in [6], the fluorescence slope was -0.448 (inactive). Besides, in assay [7], the NADPH fluorescence slope was -5.6e-05 (inactive). Further, the slope in assay [8] was 0.00584 (inactive). Also, the molecule was called inactive in assay [10].

Usually inhibition stands for the drop in the measured response relative to a control, in per cent.
